Measurements: PubChem BioAssay (NCATS)
Results filed as inconclusive are left out. Active and inactive are the calls of the source. Unless noted, the call rests on the fitted dose curve; in most records, active means well fitted curve in either direction with a large enough effect (not every such curve was filed as active); inconclusive means small, poorly fitted or top-dose-only effect, or another doubt; inactive means flat fitted curve, though single readings scatter.

Experiments:
[1] = AP1 Signaling Pathway (AID 357); conditions: ME-180 AP-1-bla reporter, EGF-induced, beta-lactamase ratio, 5 h; at 7.69 µM (top of the series) unless noted;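 further: ME-180 reporter cells stimulated with EGF at its EC50 level; on the % scale 0 is the no-effect control and ±100 the full control effect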
Summary of the method: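 Beta-lactamase reporter under AP-1 response element, ME-180 background. Stimulus: EC50 EGF. Compound exposure 5 h, 37 °C. Detection: CCF4, 2.5 h RT, 460/530 nm. Values: AC50 from titration.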

[2] = target: Cytochrome P450 1A2 (Homo sapiens) (UniProt P05177); assay: p450-cyp1a2 (AID 410; calls by dose curve; further: potency means the concentration at half of the fitted maximal effect;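 on activity change, negative = inhibition: -100% = full effect of reference inhibitor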)
Sequence of Cytochrome P450 1A2 (Homo sapiens) (P05177 whole entry, looked up): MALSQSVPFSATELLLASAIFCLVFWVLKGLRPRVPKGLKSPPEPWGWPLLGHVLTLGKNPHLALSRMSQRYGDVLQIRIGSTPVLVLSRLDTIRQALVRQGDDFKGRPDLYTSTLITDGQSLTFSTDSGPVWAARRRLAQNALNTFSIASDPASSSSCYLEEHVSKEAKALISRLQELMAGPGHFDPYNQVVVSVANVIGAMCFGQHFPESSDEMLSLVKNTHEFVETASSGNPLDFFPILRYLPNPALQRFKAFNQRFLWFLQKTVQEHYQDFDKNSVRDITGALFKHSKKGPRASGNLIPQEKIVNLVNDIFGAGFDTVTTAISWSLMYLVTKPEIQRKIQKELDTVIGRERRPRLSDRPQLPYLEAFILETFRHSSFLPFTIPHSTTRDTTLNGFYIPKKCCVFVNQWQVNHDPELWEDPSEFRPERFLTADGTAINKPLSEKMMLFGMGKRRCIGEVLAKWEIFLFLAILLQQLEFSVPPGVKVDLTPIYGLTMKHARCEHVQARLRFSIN
Summary of the method: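 20nM CYP1A2, 100uM Luciferin-ME (=Km), 100mM KPO4; cpd 10 min RT; +NADPH regen, 60 min RT; stop/detect 20 min; luminescence. Normalized to furafylline 57 uM = full inhibition.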

[3] = NFAT Signaling Pathway (AID 444); conditions: Jurkat NFAT-bla M1, carbachol, beta-lactamase ratio, 5 h; at 7.69 µM (top of the series) unless noted;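 further: carbachol stimulus at about its EC50 of 1 µM final; on the % scale 0 is the no-effect control and ±100 the full control effect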
Summary of the method: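 Jurkat cells with NFAT-driven β-lactamase reporter and co-expressed M1 receptor, stimulated with carbachol (final 1 uM, ~EC50), compound titration, 5 h at 37 °C. CCF4 loaded 1 h at RT; 460/530 nm ratio gave %activity and AC50.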

[4] = Stat Signaling Pathway (AID 446); conditions: ME-180 SIE beta-lactamase reporter, IL-6 stimulated, 5 h; at 7.69 µM (top of the series) unless noted;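 further: ME-180 cervical cancer cells given 40 pM IL-6 alongside compound; SIE-controlled beta-lactamase reporter measured as 460/530 nm FRET emission ratio; on the % scale 0 is the no-effect control and ±100 the full control effect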
Summary of the method: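 Compound effects on IL-6-induced STAT reporter activity were measured in ME-180 cells. After overnight culture, cells were co-treated with 40 pM IL-6 for 5 hrs before beta-lactamase substrate loading at room temperature.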

[5] = target: Glucocorticoid receptor (Homo sapiens) (UniProt P04150); assay: GR-GFP Redistribution (AID 450;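 active means compounds whose dose series gives a full or clear partial fitted curve of increased nuclear translocation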; further: potency means the concentration at half of the fitted maximal effect); conditions: U2OS GR-GFP nuclear translocation, laser cytometry, 2 h
Sequence of Glucocorticoid receptor (Homo sapiens) (P04150 whole entry, looked up, the tested form may be a part): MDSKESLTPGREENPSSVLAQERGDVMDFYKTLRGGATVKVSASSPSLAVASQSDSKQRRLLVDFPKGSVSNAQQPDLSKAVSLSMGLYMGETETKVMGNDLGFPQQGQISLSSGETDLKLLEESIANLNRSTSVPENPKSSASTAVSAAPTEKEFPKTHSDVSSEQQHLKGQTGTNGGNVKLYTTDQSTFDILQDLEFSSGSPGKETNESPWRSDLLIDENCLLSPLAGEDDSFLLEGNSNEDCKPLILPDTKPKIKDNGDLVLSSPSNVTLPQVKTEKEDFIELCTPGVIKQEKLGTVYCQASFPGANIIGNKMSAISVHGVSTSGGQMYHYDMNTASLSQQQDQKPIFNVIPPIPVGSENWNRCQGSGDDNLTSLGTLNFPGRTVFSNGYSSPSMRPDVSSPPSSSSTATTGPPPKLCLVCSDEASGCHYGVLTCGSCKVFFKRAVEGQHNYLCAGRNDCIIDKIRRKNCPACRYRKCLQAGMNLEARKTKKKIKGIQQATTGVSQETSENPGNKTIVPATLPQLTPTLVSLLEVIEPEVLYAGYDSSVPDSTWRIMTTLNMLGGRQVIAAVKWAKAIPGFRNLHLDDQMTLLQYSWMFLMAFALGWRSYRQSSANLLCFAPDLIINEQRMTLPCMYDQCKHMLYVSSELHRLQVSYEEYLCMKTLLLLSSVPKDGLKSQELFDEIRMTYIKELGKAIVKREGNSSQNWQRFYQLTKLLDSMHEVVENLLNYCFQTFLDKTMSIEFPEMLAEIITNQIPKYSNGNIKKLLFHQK

[6] = target: Glucocorticoid receptor (Homo sapiens) (UniProt P04150); assay: GR-EFC Redistribution (AID 451; calls by dose curve; further: potency means the concentration at half of the fitted maximal effect); conditions: CHO-K1 GR-EFC translocation, beta-gal luminescence, 2 h
Summary of the method: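 CHO-K1 cells expressing nuclear EA and GR-ED fragments of b-gal; compounds titrated up to 46 uM final, 2 h at 37 C. GR nuclear translocation read as complemented b-gal luminescence after 1 h RT detection.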

[7] = target: Mitogen-activated protein kinase 10 (Mus musculus) (UniProt Q61831); assay: JNK3 AlphaScreen Assay (AID 530);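 further: kinase came from lysate of stimulated human HepG2 cells; signal reports phosphorylation of biotinylated GST-cJun 1-79 at Ser73 with 10 µM ATP; on the % scale 0 is the no-effect control and ±100 the full control effect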
Summary of the method: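 HepG2 lysate (IL-1b/TNFa pre-activated) + biotin-GST-cJun 1-79 + anti-pSer73 cJun; cpd titration, 15 min RT; ATP 10 uM start; Tris pH 7.6, MgCl2, DTT, vanadate; beads in EDTA buffer; AlphaScreen.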

[8] = target: 3',5'-cyclic-AMP phosphodiesterase 4B (Homo sapiens) (UniProt Q07343); assay: qHTS Assay for Inhibitors of PDE-IV (AID 607; active means well fitted activation curve with a large enough effect in the main read-out, with a control signal flat, not every such curve was filed as active; further: % of control where 0% means no effect)
Sequence of 3',5'-cyclic-AMP phosphodiesterase 4B (Homo sapiens) (Q07343 whole entry, looked up): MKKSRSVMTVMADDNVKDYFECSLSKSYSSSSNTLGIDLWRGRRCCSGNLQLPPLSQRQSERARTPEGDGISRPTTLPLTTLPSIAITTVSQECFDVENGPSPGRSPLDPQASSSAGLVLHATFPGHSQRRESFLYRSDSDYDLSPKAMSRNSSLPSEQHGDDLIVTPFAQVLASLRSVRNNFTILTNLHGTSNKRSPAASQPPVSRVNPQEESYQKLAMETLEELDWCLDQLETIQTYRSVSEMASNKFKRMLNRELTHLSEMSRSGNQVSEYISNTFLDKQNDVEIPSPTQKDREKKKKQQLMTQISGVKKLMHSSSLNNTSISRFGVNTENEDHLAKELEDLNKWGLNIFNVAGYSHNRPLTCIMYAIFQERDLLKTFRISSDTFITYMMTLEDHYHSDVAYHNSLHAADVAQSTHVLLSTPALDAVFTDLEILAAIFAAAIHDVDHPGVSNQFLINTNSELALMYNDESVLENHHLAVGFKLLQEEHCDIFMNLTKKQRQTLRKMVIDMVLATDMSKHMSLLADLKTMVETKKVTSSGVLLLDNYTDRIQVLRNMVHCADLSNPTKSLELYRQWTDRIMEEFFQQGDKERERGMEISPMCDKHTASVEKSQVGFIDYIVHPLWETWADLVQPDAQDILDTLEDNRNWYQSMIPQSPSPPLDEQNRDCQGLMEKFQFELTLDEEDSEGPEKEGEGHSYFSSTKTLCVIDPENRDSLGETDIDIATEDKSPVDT
Summary of the method: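 ACTOne HEK293 cells carry a modified cAMP-gated CNG channel and express endogenous PDE4; plated 1000 cells/well, compounds up to 22.9 uM final. Membrane-potential dye fluorescence (ex 535/em 590) was read; parental cells received 10 uM forskolin + 100 uM RO 20-1724.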

[9] = target: Cytochrome P450 3A4 (Homo sapiens) (UniProt P08684); assay: qHTS Assay for Activators of Cytochrome P450 3A4 (AID 885; active means well fitted curve in the direction sought with a large enough effect; an effect the other way counts as inactive or inconclusive; further: nearly all actives have a fitted effect of over 65% in size)
Sequence of Cytochrome P450 3A4 (Homo sapiens) (P08684 whole entry, looked up): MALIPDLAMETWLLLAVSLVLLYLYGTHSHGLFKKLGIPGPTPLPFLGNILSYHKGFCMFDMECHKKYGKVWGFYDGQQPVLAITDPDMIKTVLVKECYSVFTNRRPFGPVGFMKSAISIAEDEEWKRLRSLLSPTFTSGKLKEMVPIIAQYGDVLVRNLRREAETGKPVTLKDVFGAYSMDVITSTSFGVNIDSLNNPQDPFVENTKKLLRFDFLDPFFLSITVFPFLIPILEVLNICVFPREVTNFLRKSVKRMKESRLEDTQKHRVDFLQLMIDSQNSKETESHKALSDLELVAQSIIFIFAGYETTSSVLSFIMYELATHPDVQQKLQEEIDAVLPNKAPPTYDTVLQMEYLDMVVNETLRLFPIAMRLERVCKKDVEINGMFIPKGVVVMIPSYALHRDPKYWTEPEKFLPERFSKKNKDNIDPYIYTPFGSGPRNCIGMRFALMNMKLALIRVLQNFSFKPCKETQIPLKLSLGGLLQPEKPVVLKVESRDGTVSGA
Summary of the method: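 CYP3A4 activity: Luciferin-PPXE O-dealkylation, 25uM substrate, 200mM KPO4, RT throughout. Read-out is luciferase luminescence; higher values reflect activation.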

[10] = target: Guanine nucleotide-binding protein G(i) subunit alpha-1 (Homo sapiens) (UniProt P63096); assay: qHTS Assay for Inhibitors of RGS12 GoLoco Motif Activity (Green Fluorophore) (AID 879; active means well fitted curve in the direction sought with a large enough effect; an effect the other way counts as inactive or inconclusive;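 further: 0% = labeled peptide with Gαi1 and full inhibition = labeled peptide alone without protein; negative values mean loss of peptide binding seen as reduced polarization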)
Sequence of Guanine nucleotide-binding protein G(i) subunit alpha-1 (Homo sapiens) (P63096 whole entry, looked up): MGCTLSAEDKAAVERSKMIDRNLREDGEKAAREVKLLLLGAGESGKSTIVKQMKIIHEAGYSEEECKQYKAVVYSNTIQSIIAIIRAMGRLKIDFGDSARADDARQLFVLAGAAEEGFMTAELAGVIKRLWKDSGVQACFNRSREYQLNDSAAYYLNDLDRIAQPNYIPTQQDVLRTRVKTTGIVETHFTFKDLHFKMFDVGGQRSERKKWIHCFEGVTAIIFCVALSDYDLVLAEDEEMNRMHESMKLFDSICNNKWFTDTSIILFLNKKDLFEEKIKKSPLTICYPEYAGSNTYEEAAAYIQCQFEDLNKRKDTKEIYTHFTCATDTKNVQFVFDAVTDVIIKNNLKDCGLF
Summary of the method: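 A drop in FITC polarization marked displacement of the FITC-tagged RGS12 GoLoco peptide (10 nM) from Gαi1 (50 nM). Compounds were incubated 10 min at room temperature in Tris pH 7.5 buffer containing 150 mM NaCl, 0.1 mM GDP and 0.05% NP40; unlabeled peptide titration served as control.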

[11] = target: Cytochrome P450 2C9 (Homo sapiens) (UniProt P11712); assay: qHTS Assay for Inhibitors and Substrates of Cytochrome P450 2C9 (AID 883; active means well fitted curve in the direction sought with a large enough effect; an effect the other way counts as inactive or inconclusive; further: potency means the concentration at half of the fitted maximal effect; nearly all actives have a fitted effect of over 60% in size)
Summary of the method: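 Human CYP2C9 (10nM) with Luciferin-H at 100uM (its KM) in 25mM KPO4; compound preincubated 10 min at 37C, then NADPH regeneration for 60 min at 37C. Luciferin read by luminescence after detection reagent; normalized to 57uM sulphaphenazole as full inhibition.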

[12] = target: Muscarinic acetylcholine receptor M1 (Rattus norvegicus) (UniProt P08482); assay: qHTS Assay for Antagonists of Acetylcholine Muscarinic M1 Receptor: Measurement of IP-One Response (AID 944; active means well fitted curve in the direction sought with a large enough effect; an effect the other way counts as inactive or inconclusive; further: nearly all actives have a fitted effect of over 75% in size)
Sequence of Muscarinic acetylcholine receptor M1 (Rattus norvegicus) (P08482 whole entry, looked up): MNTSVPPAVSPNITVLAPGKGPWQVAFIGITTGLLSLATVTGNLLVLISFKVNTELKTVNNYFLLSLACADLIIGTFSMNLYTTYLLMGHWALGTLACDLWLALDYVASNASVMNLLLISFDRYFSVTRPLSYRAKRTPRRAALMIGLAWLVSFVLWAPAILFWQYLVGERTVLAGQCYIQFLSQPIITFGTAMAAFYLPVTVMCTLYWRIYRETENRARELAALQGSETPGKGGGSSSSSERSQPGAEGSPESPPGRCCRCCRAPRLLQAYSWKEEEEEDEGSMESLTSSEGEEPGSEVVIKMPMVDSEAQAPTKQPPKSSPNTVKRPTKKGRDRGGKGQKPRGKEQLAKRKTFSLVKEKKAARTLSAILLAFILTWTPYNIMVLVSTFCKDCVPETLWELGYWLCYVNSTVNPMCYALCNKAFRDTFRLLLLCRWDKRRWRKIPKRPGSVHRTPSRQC
Summary of the method: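 Read-out: HTRF competition between d2-IP1 and Eu-cryptate anti-IP1 antibody, emission 620 and 665 nm. Stimulus was carbachol, EC80 (200 nM), for 30 min in M1-CHO cells (rat receptor), after 10 min compound pre-treatment.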

[13] = target: Pyruvate kinase (Leishmania mexicana) (UniProt Q27686); assay: qHTS Validation Assay for Inhibitors of Leishmania Mexicana Pyruvate Kinase (AID 945; active means well fitted curve in the direction sought with a large enough effect; an effect the other way counts as inactive or inconclusive;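 further: 0% = DMSO only neutral control wells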)
Summary of the method: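 Pyruvate kinase activity of E451W LmPYK (0.2 nM) was followed as ATP output after 1 h at room temperature with 0.5 mM PEP and 0.1 mM ADP, detected by PKLight luminescence.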

[14] = target: Pyruvate kinase PKM (Homo sapiens) (UniProt P14618); assay: qHTS Assay for Activators of Human Muscle Pyruvate Kinase (AID 954; active means well fitted curve in the direction sought with a large enough effect, not every such curve was filed as active;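 further: 0% = uninhibited enzyme and -100% = no enzyme or full thiadiazolimine inhibition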)
Sequence of Pyruvate kinase PKM (Homo sapiens) (P14618 whole entry, looked up): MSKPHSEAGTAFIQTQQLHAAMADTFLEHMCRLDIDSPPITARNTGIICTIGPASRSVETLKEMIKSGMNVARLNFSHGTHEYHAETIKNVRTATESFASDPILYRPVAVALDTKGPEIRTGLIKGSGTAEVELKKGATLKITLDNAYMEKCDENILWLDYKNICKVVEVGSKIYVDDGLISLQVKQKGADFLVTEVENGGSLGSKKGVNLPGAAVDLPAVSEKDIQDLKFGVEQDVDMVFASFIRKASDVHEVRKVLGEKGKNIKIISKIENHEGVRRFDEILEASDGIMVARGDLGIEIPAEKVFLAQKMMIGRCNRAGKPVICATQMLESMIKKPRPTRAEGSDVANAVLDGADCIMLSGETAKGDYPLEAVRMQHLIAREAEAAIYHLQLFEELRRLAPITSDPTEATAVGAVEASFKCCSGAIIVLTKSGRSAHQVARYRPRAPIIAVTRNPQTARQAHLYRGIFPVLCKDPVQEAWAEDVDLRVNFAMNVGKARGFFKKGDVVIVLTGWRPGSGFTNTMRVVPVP
Summary of the method: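 A coupled luminescent readout tracked ATP made from ADP by purified PKM2. Final conditions included 0.1 nM enzyme, PEP and ADP at 0.5 and 0.1 mM, pH 7.2 imidazole buffer with BSA, and a one-hour room-temperature reaction.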

[15] = target: Alpha-galactosidase A (Homo sapiens) (UniProt P06280); assay: Counterscreen for Glucocerebrosidase Inhibitors: qHTS Assay for Human alpha-Galactosidase at pH 4.5 (AID 992; active means well fitted curve in the direction sought with a large enough effect; an effect the other way counts as inactive or inconclusive; further: 0% is about no effect)
Sequence of Alpha-galactosidase A (Homo sapiens) (P06280 whole entry, looked up): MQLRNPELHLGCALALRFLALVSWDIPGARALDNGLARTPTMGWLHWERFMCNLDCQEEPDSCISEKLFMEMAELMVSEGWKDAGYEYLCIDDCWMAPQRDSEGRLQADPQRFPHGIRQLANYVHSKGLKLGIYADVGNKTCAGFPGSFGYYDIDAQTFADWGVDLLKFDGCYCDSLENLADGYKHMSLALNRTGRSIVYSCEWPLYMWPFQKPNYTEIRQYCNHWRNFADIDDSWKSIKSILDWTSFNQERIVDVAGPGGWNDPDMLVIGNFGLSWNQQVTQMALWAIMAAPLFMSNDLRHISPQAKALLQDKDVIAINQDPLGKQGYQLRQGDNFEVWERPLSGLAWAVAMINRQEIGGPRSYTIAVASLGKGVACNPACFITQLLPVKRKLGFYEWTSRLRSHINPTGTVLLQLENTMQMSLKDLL
Summary of the method: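 Citrate buffer pH 4.5, Tween-20 0.005%. Enzyme 2 nM, substrate 80 uM, 20 min RT. Stop pH 10. Fluorescence Ex 365/Em 440. AC50 by Hill fit.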

[16] = target: alpha-glucosidase (Oryza sativa, rice) (UniProt Q653V4); assay: Counterscreen for Glucocerebrosidase Inhibitors: qHTS Assay for Rice alpha-Glucosidase at pH 5.0 (AID 997; active means well fitted curve in the direction sought with a large enough effect; an effect the other way counts as inactive or inconclusive;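 further: 0% = full activity with enzyme and -100% = basal without enzyme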)
Summary of the method: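 Endpoint fluorogenic assay at pH 5.0: compounds (0.7 nM to 77 uM) titrated against 4 nM rice enzyme and 400 uM 4-MU-alpha-glucoside for 20 min at room temperature; NaOH/glycine stop, read ex 365/em 440 nm, Hill-fitted AC50.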

[17] = target: Cytochrome P450 2D6 (Homo sapiens) (UniProt P10635); assay: qHTS Assay for Inhibitors and Substrates of Cytochrome P450 2D6 (AID 891; active means well fitted curve in the direction sought with a large enough effect; an effect the other way counts as inactive or inconclusive;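 further: luciferin methyl ether substrate demethylated by CYP2D6 with NADPH regeneration; on the % scale 0 is the no-effect control and ±100 the full control effect; nearly all actives have a fitted effect of over 60% in size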)
Summary of the method: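 Luminescent read-out of luciferin formed by 5 nM human CYP2D6 demethylating 30 uM Luciferin-ME EGE (Km level) over 60 min at room temperature after NADPH regeneration addition. Data normalized to full inhibition by 1.43 uM quinidine.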

[18] = target: Cytochrome P450 2C19 (Homo sapiens) (UniProt P33261); assay: qHTS Assay for Inhibitors and Substrates of Cytochrome P450 2C19 (AID 899; active means well fitted curve in the direction sought with a large enough effect; an effect the other way counts as inactive or inconclusive; further: nearly all actives have a fitted effect of over 60% in size; further: potency means the concentration at half of the fitted maximal effect)
Sequence of Cytochrome P450 2C19 (Homo sapiens) (P33261 whole entry, looked up): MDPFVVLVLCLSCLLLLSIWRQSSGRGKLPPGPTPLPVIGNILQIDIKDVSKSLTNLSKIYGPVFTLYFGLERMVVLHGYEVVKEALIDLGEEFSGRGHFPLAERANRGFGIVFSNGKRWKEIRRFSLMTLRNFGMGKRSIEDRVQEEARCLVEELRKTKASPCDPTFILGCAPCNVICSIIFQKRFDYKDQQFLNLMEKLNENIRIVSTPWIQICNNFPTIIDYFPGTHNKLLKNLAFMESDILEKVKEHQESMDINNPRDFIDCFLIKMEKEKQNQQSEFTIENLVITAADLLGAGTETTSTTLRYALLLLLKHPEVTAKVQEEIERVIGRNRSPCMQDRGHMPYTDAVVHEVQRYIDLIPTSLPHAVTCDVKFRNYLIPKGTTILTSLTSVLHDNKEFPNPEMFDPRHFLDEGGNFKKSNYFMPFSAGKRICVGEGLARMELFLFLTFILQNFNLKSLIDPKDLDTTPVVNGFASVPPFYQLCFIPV
Summary of the method: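 5 nM human CYP2C19 with 10uM Luciferin-H EGE (at KM) in 50mM KPO4, compound preincubated 10 min at 37C, then NADPH regeneration for 60 min at 37C. Luciferin read by luminescence after detection reagent; normalized to 57uM ketoconazole as full inhibition.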

[19] = qHTS Assay for Identification of Small Molecule Antagonists for NFkB Signaling Pathway (AID 895; active means well fitted inhibition curve with a large enough effect in the signal ratio, with a control signal flat, not every such curve was filed as active; the % refers to the signal ratio; further: on the % scale 0 is the no-effect control and ±100 the full control effect)
Summary of the method: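 ME-180 NFkB-bla cells (beta-lactamase under NFkB response element), plated overnight, treated with compound then 10 pM TNF alpha (about EC50) for 5 hrs at 37 C. LiveBLAzer FRET read at 460/530 nm emission, 405 nm excitation.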

[20] = qHTS Assay for Identification of Small Molecule Agonists for Thrombopoietin (TPO) Signaling Pathway (AID 917; active means well fitted curve in the direction sought with a large enough effect; an effect the other way counts as inactive or inconclusive; further: on the % scale 0 is the no-effect control and ±100 the full control effect)
Summary of the method: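 Ba/F3 (mouse) + hTPO receptor + GpIIb-promoter luciferase; IL-3 withdrawn overnight; compound + 26 pM TPO (EC50), 24 hrs, 37 C, 5% CO2; Steadylite luminescence, 10 min RT.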

C[C@]1(c2ccccc2)O[C@@H]2C[C@@H]3[C@@H]4CCC5=CC(=O)C=C[C@@]5(C)[C@]4(F)[C@H](O)C[C@]3(C)[C@@]2(C(=O)CO)O1
inactive: activity change, negative = inhibition [1] 7.91% | activity change, negative = inhibition [2] -16.4% [at 2.29 µM] | activity change, negative = inhibition [3] -6.34% | activity, negative = inhibition [4] -4.73% | Potency [7] | Potency [8] | Potency [9]
active: Potency [5] < 2.95e-05 µM | Potency [6] 0.00231 µM

CCCC[C@]1(C2CCCC2)Cc2cc(OCC(=O)O)c(Cl)c(Cl)c2C1=O
inactive: activity change, negative = inhibition [1] -1.05% [at 38 µM] | Potency [2] | activity change, negative = inhibition [3] -21.4% [at 38 µM] | activity, negative = inhibition [4] -1.69% [at 38 µM] | Potency [5] > 46 µM | Potency [6] > 46 µM | Potency [7] | outcome [10] | Potency [9] | Potency [12] | outcome [13] | outcome [14] | outcome [15] | Potency [16]
active: Potency [11] 2.51 µM

Cc1sc2ccccc2[n+]1CCC(=O)O
inactive: activity change, negative = inhibition [1] 3.36% | Potency [2] | activity change, negative = inhibition [3] 16.6% | activity, negative = inhibition [4] 8% | Potency [5] > 46 µM | Potency [6] > 9.22 µM | Potency [7] | Potency [8] | Potency [17]

CN(Cc1cc(C(C)(C)C)cc(Br)c1O)Cc1cc(C(C)(C)C)cc(Br)c1O
inactive: activity change, negative = inhibition [1] -2.5% | activity change, negative = inhibition [3] 11.8% | activity, negative = inhibition [4] 7.17% | Potency [5] > 46 µM | Potency [6] > 9.22 µM | Potency [7] | Potency [8]
active: Potency [2] 3.16 µM | Potency [18] 3.16 µM

C[N@+]1(CCC(=O)c2ccccc2)CC[C@H]2CC[C@H](C2)C1
inactive: activity change, negative = inhibition [1] 2.46% | Potency [2] | activity change, negative = inhibition [3] 3.4% | activity, negative = inhibition [4] 1.34% | Potency [5] > 46 µM | Potency [6] > 9.22 µM | Potency [7] | Potency [8] | Potency [18]

CSc1nc(N)c2ncn([C@@H]3O[C@@H](COP(=O)(O)OP(=O)(O)O)[C@@H](O)[C@H]3O)c2n1
inactive: activity change, negative = inhibition [1] 22.9% [at 38 µM] | Potency [2] | activity change, negative = inhibition [3] 6.32% [at 38 µM] | activity, negative = inhibition [4] 5.34% [at 38 µM] | Potency [5] > 46 µM | Potency [6] > 46 µM | Potency [8] | outcome [10] | Potency [19] | outcome [20] | Potency [12] | outcome [14] | outcome [15] | Potency [16]
